For seven molecules, outcome and Potency results are on record in PubChem BioAssay (Tox21).

The target in assay [1] is Thyrotropin-releasing hormone receptor (Homo sapiens) (UniProt P34981). Briefly: qHTS assay to identify small molecule agonists of the thyrotropin-releasing hormone receptor (TRHR) signaling pathway (AID 1346891; calls by dose curve; also: series mostly up to about 58 µM). An outline of the steps: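 HEK293 cells expressing TRHR plated 18 h at 37 C/5% CO2, calcium dye-loaded 2 h at 37 C, then compound added (agonist mode); kinetic calcium fluorescence read 3 min at 1 s intervals; 15 concentrations in triplicate.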
Sequence of Thyrotropin-releasing hormone receptor (Homo sapiens) (P34981 whole entry, looked up): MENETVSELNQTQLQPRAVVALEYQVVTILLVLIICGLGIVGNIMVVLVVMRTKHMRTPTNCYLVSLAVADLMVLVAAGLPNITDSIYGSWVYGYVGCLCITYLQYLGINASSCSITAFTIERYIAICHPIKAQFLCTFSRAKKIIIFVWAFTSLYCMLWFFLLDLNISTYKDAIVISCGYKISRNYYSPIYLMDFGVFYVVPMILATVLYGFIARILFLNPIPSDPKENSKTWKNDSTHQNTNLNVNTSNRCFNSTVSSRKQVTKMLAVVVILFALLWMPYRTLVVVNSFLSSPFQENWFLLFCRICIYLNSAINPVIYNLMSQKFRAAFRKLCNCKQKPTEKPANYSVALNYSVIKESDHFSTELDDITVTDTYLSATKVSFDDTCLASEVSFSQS

Assay [2] is described as follows: Human pregnane X receptor (PXR) small molecule agonists, qHTS cell viability counter screen (AID 1346977). Also: nearly all actives have a fitted effect of over 50% in size. An outline of the steps: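 PXR-Luc HepG2 cells (2,000/well, 5% charcoal-stripped FBS) preincubated 5 hr, then exposed to compounds 24 hr at 37 C. Viability read in the same wells by CellTiter-Fluor fluorescence, reagent added at 23 hr, 1 hr incubation.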
(In general: qHTS replaces the single test concentration by a dilution series.)

The nature of assay [3]: Caspase-3/7 induction in HepG2 cells by small molecules, qHTS assay (AID 1346978). Also: nearly all actives have a fitted effect of over 15% in size. A digest of the protocol: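 Wild-type HepG2 cells (2,000/well) were settled 5 h at 37 C, 5% CO2, then exposed to compounds in DMSO for 17 h. Caspase-3/7 activity was read by luminescence 30 min after adding Caspase-Glo 3/7 reagent at room temperature.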
Assay [4] is described as follows: Caspase-3/7 induction in CHO-K1 cells by small molecules, qHTS assay (AID 1346980). Also: nearly all actives have a fitted effect of over 15% in size. A digest of the protocol: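 Wild-type cells were seeded at 1,500 per well and settled 5 hr at 37 C, 5% CO2, then exposed to DMSO-dissolved compounds for 17 hr. Caspase-Glo 3/7 reagent was added, and luminescence was read after 30min at room temperature.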
Assay [5] is described as follows: Caspase-3/7 induction in HepG2 cells by small molecules, qHTS cell viability counter screen (AID 1346981). Also: series mostly up to about 92 µM; nearly all actives have a fitted effect of over 30% in size. An outline of the steps:
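HepG2, WT, 2,000 cells/well; 5 hr pre-incubation 37 C/5% CO2; compound pin-transferred from DMSO; 16 hr exposure; CellTiter-Fluor, 1 hr; fluorescence read.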

For assay [6], the target named is Nuclear receptor subfamily 1 group I member 2 (Homo sapiens) (UniProt O75469). Nature of the assay: Human pregnane X receptor (PXR) small molecule agonists, qHTS assay (AID 1346982). Also: nearly all actives have a fitted effect of over 35% in size. An outline of the steps:
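Luciferase signal from ONE-Glo (30 min, room temperature) measured activation of hPXR-driven CYP3A4 reporter expression in PXR-Luc HepG2 cells treated with compounds for 24 hr at 37 C.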

In assay [7] the target is Cytochrome P450 2D6 (Homo sapiens) (UniProt P10635). Nature of the assay: Cytochrome P450 Family 2 Subfamily D Member 6 (CYP2D6) small molecule antagonists: luciferase reporter qHTS assay (AID 1671196). Also: nearly all actives have a fitted effect of over 50% in size. Also: potency is read from the fitted curve at half-maximal effect. An outline of the steps: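 Read-out is luminescence from luciferin formed by CYP2D6 turnover of a proluciferin substrate, recorded as relative luminescence units. Reactions ran 1 h at room temperature after NADPH regeneration solution was added.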
Sequence of Cytochrome P450 2D6 (Homo sapiens) (P10635 whole entry, looked up): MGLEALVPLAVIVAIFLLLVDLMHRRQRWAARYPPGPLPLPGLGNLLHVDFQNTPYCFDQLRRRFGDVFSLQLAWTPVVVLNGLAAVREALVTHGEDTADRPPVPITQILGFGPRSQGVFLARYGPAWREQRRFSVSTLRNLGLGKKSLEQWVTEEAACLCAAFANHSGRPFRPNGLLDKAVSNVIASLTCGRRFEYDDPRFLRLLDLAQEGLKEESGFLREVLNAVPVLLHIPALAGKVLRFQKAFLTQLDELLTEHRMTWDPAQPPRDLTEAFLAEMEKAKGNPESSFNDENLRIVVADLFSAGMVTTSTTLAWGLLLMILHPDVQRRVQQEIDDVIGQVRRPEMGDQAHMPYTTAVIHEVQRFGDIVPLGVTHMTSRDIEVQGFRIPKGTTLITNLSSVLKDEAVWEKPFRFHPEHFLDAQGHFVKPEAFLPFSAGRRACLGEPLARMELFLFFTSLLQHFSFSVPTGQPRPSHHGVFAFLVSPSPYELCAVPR
(A reporter such as luciferase makes a cellular process visible.)

The target of assay [8] is Cytochrome P450 2C19 (Homo sapiens) (UniProt P33261). Nature of the assay: Cytochrome P450 Family 2 Subfamily C Member 19 (CYP2C19) small molecule antagonists: luciferase reporter qHTS assay (AID 1671197). Also: nearly all actives have a fitted effect of over 65% in size. Also: potency is read from the fitted curve at half-maximal effect. A digest of the protocol:
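P450-Glo CYP2C19 system: enzyme-substrate mix with compound 10 min at room temperature, then NADPH regeneration solution, 1 h at 37C. Proluciferin-to-luciferin conversion detected by luminescence after 20 min with detection reagent; ketoconazole as positive control.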

Assay [9] concerns the target Cytochrome P450 2C9 (Homo sapiens) (UniProt P11712). Briefly: Cytochrome P450 Family 2 Subfamily C Member 9 (CYP2C9) small molecule antagonists: luciferase reporter qHTS assay (AID 1671198). Also: nearly all actives have a fitted effect of over 50% in size. Also: potency is read from the fitted curve at half-maximal effect. A digest of the protocol:
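CYP2C9 activity was measured with a P450-Glo proluciferin substrate. Enzyme–substrate mix was held with compound for 10 min at room temperature, then NADPH regeneration solution was added for 1 h at 37C. Luciferin product was read as luminescence.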

For assay [10], the target named is Cytochrome P450 1A2 (Homo sapiens) (UniProt P05177). Briefly: Cytochrome P450 Family 1 Subfamily A Member 2 (CYP1A2) small molecule antagonists: luciferase reporter qHTS assay (AID 1671199). Also: nearly all actives have a fitted effect of over 50% in size. Also: potency is read from the fitted curve at half-maximal effect. A digest of the protocol: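 P450-Glo CYP1A2, 1536-well qHTS: enzyme/proluciferin substrate + cpd (DMSO), 10 min RT; NADPH regen, 1 h RT; detection reagent, 20 min; luminescence, RLU.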
Sequence of Cytochrome P450 1A2 (Homo sapiens) (P05177 whole entry, looked up): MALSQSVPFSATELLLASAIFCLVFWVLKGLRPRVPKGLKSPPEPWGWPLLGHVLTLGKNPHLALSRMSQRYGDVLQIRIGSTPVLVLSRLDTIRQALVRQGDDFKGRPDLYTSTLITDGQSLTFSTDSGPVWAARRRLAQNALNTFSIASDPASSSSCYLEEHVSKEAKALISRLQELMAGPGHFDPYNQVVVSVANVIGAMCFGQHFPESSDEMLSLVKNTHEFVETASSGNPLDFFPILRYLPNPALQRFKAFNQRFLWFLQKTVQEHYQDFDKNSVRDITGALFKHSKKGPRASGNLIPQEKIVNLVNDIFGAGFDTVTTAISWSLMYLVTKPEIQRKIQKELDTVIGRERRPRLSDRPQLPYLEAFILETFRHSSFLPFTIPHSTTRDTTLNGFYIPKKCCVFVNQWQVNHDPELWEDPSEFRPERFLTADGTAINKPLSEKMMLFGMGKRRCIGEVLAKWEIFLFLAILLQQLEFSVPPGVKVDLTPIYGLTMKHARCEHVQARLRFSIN

The target of assay [11] is Voltage-gated inwardly rectifying potassium channel KCNH2 (Homo sapiens) (UniProt Q12809). Briefly: Human Ether-a-go-go-Related Gene (hERG) channel small molecule antagonists: fluorescence cell-based qHTS assay (AID 1671200). Also: nearly all actives have a fitted effect of over 50% in size. Also: potency is read from the fitted curve at half-maximal effect. An outline of the steps:
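hERG-U2OS cells plated overnight at 37 C, loaded with FluxOR II dye 1 h at RT in dark; after 10 min, thallium stimulus added. Fluorescence (480/540 nm) read kinetically for 2 min at 1 s intervals.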
(In general: Block of hERG is tested as a sign of cardiac risk.)

For assay [12], the target named is Cytochrome P450 3A4 (Homo sapiens) (UniProt P08684). Nature of the assay: Cytochrome P450 Family 3 Subfamily A Member 4 (CYP3A4) small molecule antagonists: luciferase reporter qHTS assay (AID 1671201). An outline of the steps:
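P450-Glo CYP3A4 luminescent assay: compounds preincubated 10 min at room temperature with enzyme and proluciferin substrate, NADPH regeneration added, 1 h room-temperature reaction, stopped with luciferin detection reagent; luminescence read after 20 min. Ketoconazole positive control.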

Values without a mark were called inactive. Records with an inconclusive call do not appear. Calls of active or inactive are those of the source. Unless noted, calls follow the shape of the dose curve; as a rule, active = well fitted curve in the direction sought with a large enough effect in the repeat runs; inconclusive = weak or mixed curves; inactive = no such curve, though single readings can be large; an effect the other way counts as inactive or inconclusive.

Sequence of Cytochrome P450 2C9 (Homo sapiens) (P11712 whole entry, looked up): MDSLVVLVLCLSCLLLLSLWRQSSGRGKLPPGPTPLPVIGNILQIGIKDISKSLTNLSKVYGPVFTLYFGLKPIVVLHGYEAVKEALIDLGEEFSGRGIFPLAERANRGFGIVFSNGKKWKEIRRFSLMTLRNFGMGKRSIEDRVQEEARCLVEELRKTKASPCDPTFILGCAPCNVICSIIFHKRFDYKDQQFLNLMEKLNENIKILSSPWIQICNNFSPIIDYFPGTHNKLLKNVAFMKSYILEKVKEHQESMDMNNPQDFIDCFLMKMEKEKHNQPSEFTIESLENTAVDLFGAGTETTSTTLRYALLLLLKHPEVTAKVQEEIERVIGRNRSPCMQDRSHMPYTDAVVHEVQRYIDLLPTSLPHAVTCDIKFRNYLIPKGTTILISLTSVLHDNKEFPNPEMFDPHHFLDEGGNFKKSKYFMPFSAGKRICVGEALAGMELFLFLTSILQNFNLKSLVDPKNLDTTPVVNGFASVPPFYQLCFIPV
Sequence of Nuclear receptor subfamily 1 group I member 2 (Homo sapiens) (O75469 whole entry, looked up): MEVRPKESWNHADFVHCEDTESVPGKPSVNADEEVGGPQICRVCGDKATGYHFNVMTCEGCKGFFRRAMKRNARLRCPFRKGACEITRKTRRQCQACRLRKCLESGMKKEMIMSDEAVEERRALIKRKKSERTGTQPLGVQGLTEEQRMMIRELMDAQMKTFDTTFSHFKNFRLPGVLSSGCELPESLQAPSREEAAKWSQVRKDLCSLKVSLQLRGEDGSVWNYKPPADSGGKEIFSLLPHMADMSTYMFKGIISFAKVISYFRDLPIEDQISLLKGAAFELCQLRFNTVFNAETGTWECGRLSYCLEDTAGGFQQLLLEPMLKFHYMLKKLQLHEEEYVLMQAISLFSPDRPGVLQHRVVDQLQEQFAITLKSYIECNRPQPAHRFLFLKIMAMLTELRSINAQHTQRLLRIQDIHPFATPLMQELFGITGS
Sequence of Cytochrome P450 2C19 (Homo sapiens) (P33261 whole entry, looked up): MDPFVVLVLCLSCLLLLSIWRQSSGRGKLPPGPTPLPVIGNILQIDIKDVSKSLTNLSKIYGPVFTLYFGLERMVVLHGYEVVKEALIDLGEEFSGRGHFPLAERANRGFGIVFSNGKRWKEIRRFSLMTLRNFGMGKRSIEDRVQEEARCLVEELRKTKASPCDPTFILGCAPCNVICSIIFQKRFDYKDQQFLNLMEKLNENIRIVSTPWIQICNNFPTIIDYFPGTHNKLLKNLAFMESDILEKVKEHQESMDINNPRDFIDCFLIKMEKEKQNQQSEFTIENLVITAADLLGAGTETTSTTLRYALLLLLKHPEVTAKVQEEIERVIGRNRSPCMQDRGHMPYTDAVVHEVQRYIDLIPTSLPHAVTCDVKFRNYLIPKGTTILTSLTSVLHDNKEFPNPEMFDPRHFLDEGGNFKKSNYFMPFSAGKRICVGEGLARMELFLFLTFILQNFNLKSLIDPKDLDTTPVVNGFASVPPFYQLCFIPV
Sequence of Cytochrome P450 3A4 (Homo sapiens) (P08684 whole entry, looked up): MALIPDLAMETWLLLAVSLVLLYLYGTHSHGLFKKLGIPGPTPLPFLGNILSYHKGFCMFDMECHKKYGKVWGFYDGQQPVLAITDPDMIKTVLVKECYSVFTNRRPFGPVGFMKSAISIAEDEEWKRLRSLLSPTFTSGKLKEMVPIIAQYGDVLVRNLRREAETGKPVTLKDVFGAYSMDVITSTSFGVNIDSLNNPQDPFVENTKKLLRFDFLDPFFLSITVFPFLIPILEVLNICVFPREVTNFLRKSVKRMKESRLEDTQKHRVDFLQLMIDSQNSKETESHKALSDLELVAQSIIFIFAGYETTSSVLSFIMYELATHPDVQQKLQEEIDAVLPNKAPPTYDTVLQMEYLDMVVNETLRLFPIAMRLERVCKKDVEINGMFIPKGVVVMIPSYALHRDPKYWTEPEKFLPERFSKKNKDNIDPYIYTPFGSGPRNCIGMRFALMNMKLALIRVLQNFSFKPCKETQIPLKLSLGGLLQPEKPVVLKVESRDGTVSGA
Sequence of Voltage-gated inwardly rectifying potassium channel KCNH2 (Homo sapiens) (Q12809 whole entry, looked up): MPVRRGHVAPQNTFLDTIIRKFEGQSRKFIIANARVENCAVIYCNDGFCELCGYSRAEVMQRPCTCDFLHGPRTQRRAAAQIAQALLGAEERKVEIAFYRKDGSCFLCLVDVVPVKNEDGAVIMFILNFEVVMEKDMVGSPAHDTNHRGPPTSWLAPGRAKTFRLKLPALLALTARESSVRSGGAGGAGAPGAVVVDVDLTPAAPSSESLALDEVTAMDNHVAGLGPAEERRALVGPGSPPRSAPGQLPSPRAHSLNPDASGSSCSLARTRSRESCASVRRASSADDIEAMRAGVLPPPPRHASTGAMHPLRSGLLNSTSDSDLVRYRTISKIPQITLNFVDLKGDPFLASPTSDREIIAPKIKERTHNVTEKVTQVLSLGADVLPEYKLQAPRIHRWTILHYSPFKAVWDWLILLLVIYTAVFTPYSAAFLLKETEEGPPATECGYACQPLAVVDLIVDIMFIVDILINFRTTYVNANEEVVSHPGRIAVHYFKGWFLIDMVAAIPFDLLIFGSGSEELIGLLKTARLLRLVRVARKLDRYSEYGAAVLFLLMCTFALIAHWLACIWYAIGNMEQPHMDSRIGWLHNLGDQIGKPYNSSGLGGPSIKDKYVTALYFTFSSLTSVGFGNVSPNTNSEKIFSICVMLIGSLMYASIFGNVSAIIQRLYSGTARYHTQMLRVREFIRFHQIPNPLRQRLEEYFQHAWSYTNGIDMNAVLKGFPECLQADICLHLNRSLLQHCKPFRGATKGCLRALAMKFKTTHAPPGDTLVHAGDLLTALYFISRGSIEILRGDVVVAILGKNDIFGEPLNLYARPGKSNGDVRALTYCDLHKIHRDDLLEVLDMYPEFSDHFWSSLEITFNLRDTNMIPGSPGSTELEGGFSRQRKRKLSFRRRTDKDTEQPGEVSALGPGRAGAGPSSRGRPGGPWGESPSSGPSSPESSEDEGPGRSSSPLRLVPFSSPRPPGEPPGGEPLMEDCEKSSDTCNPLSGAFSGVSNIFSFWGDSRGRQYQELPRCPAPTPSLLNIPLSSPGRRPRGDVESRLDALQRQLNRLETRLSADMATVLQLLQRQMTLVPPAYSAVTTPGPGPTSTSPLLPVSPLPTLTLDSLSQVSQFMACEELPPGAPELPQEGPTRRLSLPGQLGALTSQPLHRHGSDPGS

Turning to `CC(CCc1ccc(O)cc1)NCCc1ccc(O)c(O)c1` (stereo not drawn), the outcome in assay [1] and in assay [4] was inactive. In addition, the Potency result in assay [2], in assay [3], in assay [5], in [6], in assay [8] and in [9] was “inactive” throughout. Also, the Potency result in assay [10] and in assay [12] was “inactive” in each case. Moreover, the Potency in assay [7] was 15.5 µM (active); in [11], 13.4 µM (active).
Consider `CC(=O)OCCC1CCCCC1`, for which the call in assay [1] and in assay [4] was inactive. The Potency result in assay [2], in assay [3], in assay [5], in [6], in assay [7] and in assay [8] was “inactive” each time. Besides, the Potency result in assay [9], in assay [11] and in assay [12] was “inactive” throughout.
In the case of `N[C@@H](Cc1cc(I)c(O)c(I)c1)C(=O)O`, the molecule was classed as inactive in assay [1] and in assay [4]. Moreover, the Potency result in [2], in [3], in [5], in [6], in [7] and in [8] was “inactive” each time. For the same molecule, the Potency entry in [10], in assay [11] and in assay [12] was “inactive” in each case. Further, in assay [9], the Potency is 38.9 µM (active).
As for `CC(C)c1ccc(C#N)cc1`, the molecule was classed as inactive in [1] and in assay [4]. Besides, the Potency entry in assay [2], in [3], in assay [5], in assay [6], in assay [7] and in [8] was “inactive” throughout. Moreover, the Potency entry in assay [9], in assay [10] and in [12] was “inactive” each time.
Regarding `CCCCCc1ccco1`, the molecule was classed as inactive in assay [1] and in assay [4]. Further, the Potency result in assay [2], in assay [3] and in [5] was “inactive” in each case. The Potency in assay [8] was 32.8 µM (active); in [9] it was 26 µM (active); in assay [10], 36.8 µM (active).
Take `CC(C)(C)C1(CCc2ccc(Cl)cc2)CO1` (stereo not drawn): the call in assay [1] and in assay [4] was inactive. The Potency result in assay [2], in assay [3], in assay [5] and in assay [12] was “inactive” throughout. Moreover, the Potency is 1.26 µM (active) in assay [8], 17.8 µM (active) in [9], 20 µM (active) in assay [10] and 24.5 µM (active) in assay [11].
On to `CCCCCCCC(=O)Oc1c(Br)cc(C#N)cc1Br`, for which the molecule was classed as inactive in assay [1] and in [4]. Moreover, the Potency entry in assay [2], in [3], in assay [6] and in assay [12] was “inactive” each time. The figures for the Potency in assay [8], in assay [9] and in assay [10] were 35.5 µM (active), 39.8 µM (active) and 12.6 µM (active), respectively.
